Lassa entry inh = blocks Lassa virus binding to or entry into cells; Potency, µM (doses to about 37.9 µM), usual class: inhibitors; Lassa virus pseudotype entry inhibition, cell reporter; hit rate 1.2% among 300,000; AID 540256; calls by dose curve; tested in HEK293 cells; note: nearly all actives have a fitted effect of over 50% in size
MARV entry inh = blocks Marburg virus binding to or entry into cells | Marburg virus pseudotyped entry inhibition, cell reporter | Potency, µM (doses to about 37.8 µM), most hits filed as inhibitors | hit rate 1.8% among 300,000 | AID 540276; calls by dose curve; tested in HEK293 cells
HCMV antiviral = blocks human cytomegalovirus replication. activity change, negative = inhibition, % at 57.5 µM. HFF cells, HCMV-luciferase reporter, 72 h; hits give low values. hit rate 4.5% among 410,000. AID 1259415; in the data active = activity change below about -60%; inconclusive = no clear call, values can overlap the other calls; inactive = above about -39%
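Two-dose cell screen: HFF monolayers treated with compounds and infected with luciferase-expressing HCMV at 1 PFU/cell, 72 h at 37C, then lysed for luciferase measurement.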
FMDV antiviral = blocks foot and mouth disease virus. FMDV antiviral cell-based qHTS. Potency, µM (doses to about 57.9 µM), usual class: inhibitors. hit rate 1.2% among 410,000. AID 1159524; calls by dose curve; tested in HEK293T cells; note: read-out not given here; nearly all actives have a fitted effect of over 45% in size
SARS PLpro yeast = blocks SARS-CoV papain-like protease in a yeast assay; Potency, µM (highest dose often 32.9 µM), most hits filed as activators; hit rate 0.19% among 330,000; S. cerevisiae expressing SARS-CoV PLpro, growth rescue; calls by dose curve; note: nearly all actives have a fitted effect of over 55% in size
HCV inhibitor = inhibitors of hepatitis C virus infection; AID 651820; Huh7.5.1 HCVcc-Cre infection, luciferase reporter, 44 h; hit rate 3.4% among 340,000; Potency, µM (doses to about 41.8 µM), hits mostly inhibitors; active = well fitted inhibition curve with a large enough effect; inconclusive = small, poorly fitted or top-dose-only effect, or another doubt; inactive = no such curve, though single readings can be large or run the other way
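Cells (1,000/well) were plated 4 h before compound, then infected with HCVcc-Cre virus (~0.5 moi). After 44 h further culture, infection was read as luciferase luminescence following a 15 min substrate incubation at room temperature.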
Numbers stand for hits; i = inactive; ? = inconclusive; nt = no result shown; [ ] = another dose, or the depositor's remark. In the library only some 8% were active in any assay of this set; here they are far more common.

SMILES	Lassa entry inh	MARV entry inh	HCMV antiviral	FMDV antiviral	SARS PLpro yeast	HCV inhibitor
C=C[C@@]1(C)CC(=O)[C@@]2(O)[C@@]3(C)[C@@H](O)CCC(C)(C)[C@@H]3[C@H](O)[C@H](OC(C)=O)[C@@]2(C)O1	nt	nt	nt	i	nt	nt
CC(C)(C)c1ccc(C(=O)Nc2ccccc2NC(=O)c2ccco2)cc1	?	?	i	i	i	12.6µM
COc1ccc2c(c1)c(=O)c(S(=O)(=O)c1ccc(F)cc1)cn2Cc1ccccc1Cl	i	i	i	i	nt	nt
COC(=O)c1c(NC(=O)c2c(OC)cccc2OC)sc2c1C(C(=O)OC)CC2 (stereo not given)	nt	nt	-65	i	i	?
Cc1ccccc1C(=O)N1CCC(C(=O)Nc2ccc(S(=O)(=O)N3CCCCC3)cc2)CC1	?	i	i	?	i	12.6µM
CCOC(=O)Nc1ccc(C)cc1NC(=O)OCC	i	i	i	i	i	i
CCN(Cc1ccccc1)C(=O)C(CC(C)C)NS(=O)(=O)c1ccc2c(c1)CCN2C(C)=O (stereo not given)	?	i	i	i	nt	nt
O=C(c1cc(F)cc(F)c1)N1CCC(c2nc(-c3ccc(S(=O)(=O)N4CCCC4)cc3)no2)CC1	i	i	i	i	nt	nt
CN(c1ccccc1)S(=O)(=O)c1cccc(NC(=O)CN2CCCc3ccccc32)c1	?	8.9µM	i	i	i	?
CCSc1nc(-c2ccc(OC)cc2)ccc1C#N	i	i	i	i	i	10µM
CCN(CC(=O)Nc1ccccc1-c1ccccc1)Cc1nc2ccccc2c(=O)[nH]1	?	?	i	i	i	?
Cc1ccc(N2CN=c3s/c(=C\c4cccnc4)c(=O)n3C2)cc1	i	i	-69	i	i	i
Cc1nc(C)c(CC(=O)N2CCOc3ccc(CN4CCOCC4)cc3C2)s1	nt	nt	nt	i	nt	nt
CCOCc1c(C(=O)Nc2ccccc2N2CCN(C)CC2)oc2ccccc12	i	?	i	i	i	11.2µM
COc1ccc(OC)c(NC(=O)c2cc(S(=O)(=O)NCc3ccco3)ccc2F)c1	i	?	i	i	i	25µM
Cc1ccc(CNC(=O)Cn2ccn(-c3ccc(F)cc3)c(=O)c2=O)cc1	i	nt	i	i	nt	nt
CCn1c(=N)n(CC(=O)c2ccc(Cl)c(Cl)c2)c2ccccc21	?	?	i	i	i	?
Cc1ccc(-c2nc3nc(C)cc(Nc4ccccc4O)n3n2)cc1	?	nt	?	i	nt	nt
CCNC(=O)C1(C)CCCN(C(=O)COc2ccc(Cl)cc2Cl)C1 (stereo not given)	nt	nt	i	nt	nt	nt
C/C(=N\NC(=O)C1CC1c1ccccc1)c1ccc(C)s1 (stereo not given)	?	i	i	i	i	i
CCc1ccc(NC(=O)CSc2nc3ccsc3c(=O)n2C(C)CC)cc1 (stereo not given)	?	nt	?	i	nt	nt
O=C(NC1CCCCC1)c1nccnc1-c1ccc(C(F)(F)F)cc1	nt	nt	i	nt	nt	nt
COc1ccccc1CNC(=O)CSc1ccc(Br)cc1	i	?	?	i	i	i
Cc1nc(CC(=O)Nc2nc(-c3ccccc3)cs2)cs1	?	i	-73.3	i	i	?
CCOC(=O)C(=Cc1ccc(-c2ccsc2C(=O)OC)o1)C(=O)OCC	i	i	i	32µM	i	?
SMILES	Lassa entry inh	MARV entry inh	HCMV antiviral	FMDV antiviral	SARS PLpro yeast	HCV inhibitor
COc1ccc(-c2cc(C(=O)OCC(=O)N(C)C3CCS(=O)(=O)C3)c3ccccc3n2)cc1OC (stereo not given)	?	?	i	i	i	3.2µM
O=C(Nc1ccc(F)cc1)Nc1cc(OCC(F)(F)F)cc(OCC(F)(F)F)c1	18.4µM	8.91µM	-101.3	i	i	?
Cc1cc(C)c(Cn2c(C)c(CNCCCc3ccccc3)c(C(=O)O)c2C)c(C)c1	i	i	i	i	nt	nt
Cc1ccc(-c2noc(C3CCCN(C(=O)c4ccccc4Br)C3)n2)cc1 (stereo not given)	nt	nt	?	i	i	10µM
C[N+](C)(C)CC1CCCc2ccccc2C1=O (stereo not given)	?	?	?	?	nt	11.2µM
O=C1NC[C@H](CCCCN2C[C@H](Cc3ccc(O)cc3)N(CC3CCCCC3)C(=O)C2=O)N(Cc2ccccc2)C1=O	nt	nt	-75	i	nt	nt
Cc1ccc(Cn2c(C)c(CNCc3ccccc3F)c(C(=O)O)c2C)cc1	i	i	i	i	nt	nt
COc1ccc(OC)c(NC(=O)CCc2c(C)nn(-c3ccc(N4CCCC4)nn3)c2C)c1	?	nt	i	i	nt	nt
COc1ccc2c(c1)OC[C@H]1[C@H]2N2C(=O)c3cc(OC)ccc3NC(=O)[C@@]2(C)[C@H]1c1ccccc1	nt	nt	i	i	i	?
Cc1coc2c1c(C)cc1oc(=O)cc(C)c12	i	i	i	i	nt	nt
Cc1nc2ccccc2c2oc(C(=O)Nc3ccc(C(C)C)cc3)cc12	nt	nt	-68	?	i	?
C(CCN1CCOCC1)CN1CCOCC1	nt	nt	i	i	nt	nt
Cc1cc(C)c(NC(=O)CN(C)CC(=O)Nc2cccc(S(=O)(=O)N(C)c3ccccc3)c2)c(C)c1	nt	nt	?	?	i	10µM
COC(=O)C1=C(C)N(Cc2ccccc2)C(=NCCc2ccc(O)cc2)NC1c1ccc(Br)cc1 (stereo not given)	nt	i	nt	nt	nt	nt
O=C(OC1CNC(C#Cc2cc3ncnc(Nc4ccc(OCc5cccc(F)c5)c(Cl)c4)c3s2)C1)N1CCOCC1 (stereo not given)	2.8µM	nt	nt	nt	nt	nt
Cc1ccccc1COC(=O)c1cc([N+](=O)[O-])ccc1N1CCOCC1	nt	nt	i	i	i	13µM
CSc1nnc(NC(=O)c2cc(=O)c3cc(C)c(C)cc3o2)s1	?	i	i	i	nt	nt
CCC(C(=O)NCCc1ccc(OC)c(OC)c1)n1nc(C)c2sc3ccccc3c2c1=O (stereo not given)	i	i	i	i	nt	nt
COc1ccc(-c2csc(C3=C(O)CN(Cc4ccc(Cl)cc4)C3=N)n2)cc1OC	i	i	i	i	i	11µM
C=CC(C1=CC(=O)C(OC)=CC1=O)c1ccccc1 (stereo not given)	nt	nt	nt	i	nt	nt
CCOC(=O)c1cc(CC)sc1NC(=O)C1CC1	i	i	i	i	i	11.2µM
O=C(COC(=O)C1(c2ccc(F)cc2)CCCC1)N1CCN(C(=O)c2ccco2)CC1	i	i	-106	?	i	?
CCCNC(=O)c1cccc(Cn2nc(C)c(Br)c2C)c1	i	i	i	i	i	?
O=C(OCc1ccc([N+](=O)[O-])cc1)c1cc(S(=O)(=O)N2CCCCC2)ccc1N1CCOCC1	?	?	?	i	i	?
CNC(=O)c1cccc(C#Cc2cncnc2Nc2ccc(OCc3cccc(F)c3)c(Cl)c2)c1	0.79µM	nt	nt	nt	nt	nt
O=C1NC[C@H](CCCCN2C[C@H](Cc3ccccc3)N(CCC3CCCCC3)C(=O)C2=O)N(CCC2CCCCC2)C1=O	nt	nt	i	40µM	nt	nt
CCOC(=O)c1cc(CC)sc1NC(=O)COC(=O)C1CCC1	nt	nt	i	i	i	?

Bioassay records from PubChem BioAssay.
